{"source": "paper PMC9911399", "about": "“Two distinct binding modes provide the RNA-binding protein RbFox with extraordinary sequence specificity”", "binders": {"B1": {"name": "ACACAAA (DNA:RNA)", "RNA": "GGGAGACCGGAAUUCAGAUUGUCCACACAAAUUAAAUCCCGUCGUAGCCACCA", "DNA 1": "CAATCTGAATTCCGGTCTCCC", "DNA 2": "TGGTGGCTACGACGGGATT"}, "B2": {"name": "GGUUCUG (DNA:RNA)", "RNA": "GGGAGACCGGAAUUCAGAUUGUCCGGUUCUGUUAAAUCCCGUCGUAGCCACCA", "DNA 1": "CAATCTGAATTCCGGTCTCCC", "DNA 2": "TGGTGGCTACGACGGGATT"}, "B3": {"name": "UGGCGUG (DNA:RNA)", "RNA": "B2 RNA with G25U, U27G, U28C, C29G", "DNA 1": "CAATCTGAATTCCGGTCTCCC", "DNA 2": "TGGTGGCTACGACGGGATT"}, "B4": {"name": "AUGCUUG (DNA:RNA)", "RNA": "B1 RNA with C26U, A27G, A29U, A30U, A31G", "DNA 1": "CAATCTGAATTCCGGTCTCCC", "DNA 2": "TGGTGGCTACGACGGGATT"}, "B5": {"name": "ACCAGCA (DNA:RNA)", "RNA": "B1 RNA with A27C, C28A, A29G, A30C", "DNA 1": "CAATCTGAATTCCGGTCTCCC", "DNA 2": "TGGTGGCTACGACGGGATT"}, "B6": {"name": "CAGCAUG (DNA:RNA)", "RNA": "B1 RNA with A25C, C26A, A27G, A30U, A31G", "DNA 1": "CAATCTGAATTCCGGTCTCCC", "DNA 2": "TGGTGGCTACGACGGGATT"}, "B7": {"name": "AGCAUAA (DNA:RNA)", "RNA": "B1 RNA with C26G, A27C, C28A, A29U", "DNA 1": "CAATCTGAATTCCGGTCTCCC", "DNA 2": "TGGTGGCTACGACGGGATT"}, "B8": {"name": "ACCAUGC (DNA:RNA)", "RNA": "B1 RNA with A27C, C28A, A29U, A30G, A31C", "DNA 1": "CAATCTGAATTCCGGTCTCCC", "DNA 2": "TGGTGGCTACGACGGGATT"}, "B9": {"name": "CAGCAUC (DNA:RNA)", "RNA": "B1 RNA with A25C, C26A, A27G, A30U, A31C", "DNA 1": "CAATCTGAATTCCGGTCTCCC", "DNA 2": "TGGTGGCTACGACGGGATT"}, "B10": {"name": "AGCCAGC (DNA:RNA)", "RNA": "B1 RNA with C26G, A27C, A30G, A31C", "DNA 1": "CAATCTGAATTCCGGTCTCCC", "DNA 2": "TGGTGGCTACGACGGGATT"}, "B11": {"name": "AUGCUGC (DNA:RNA)", "RNA": "B1 RNA with C26U, A27G, A29U, A30G, A31C", "DNA 1": "CAATCTGAATTCCGGTCTCCC", "DNA 2": "TGGTGGCTACGACGGGATT"}, "B12": {"name": "CAGCAUA (DNA:RNA)", "RNA": "B1 RNA with A25C, C26A, A27G, A30U", "DNA 1": "CAATCTGAATTCCGGTCTCCC", "DNA 2": "TGGTGGCTACGACGGGATT"}, "B13": {"name": "AGCCUGC (DNA:RNA)", "RNA": "B1 RNA with C26G, A27C, A29U, A30G, A31C", "DNA 1": "CAATCTGAATTCCGGTCTCCC", "DNA 2": "TGGTGGCTACGACGGGATT"}, "B14": {"name": "AGCAUGC (DNA:RNA)", "RNA": "B1 RNA with C26G, A27C, C28A, A29U, A30G, A31C", "DNA 1": "CAATCTGAATTCCGGTCTCCC", "DNA 2": "TGGTGGCTACGACGGGATT"}, "B15": {"name": "AGCAUGA (DNA:RNA)", "RNA": "B1 RNA with C26G, A27C, C28A, A29U, A30G", "DNA 1": "CAATCTGAATTCCGGTCTCCC", "DNA 2": "TGGTGGCTACGACGGGATT"}, "B16": {"name": "AAGUUAU (DNA:RNA)", "RNA": "B1 RNA with C26A, A27G, C28U, A29U, A31U", "DNA 1": "CAATCTGAATTCCGGTCTCCC", "DNA 2": "TGGTGGCTACGACGGGATT"}, "B17": {"name": "GUUUCAU (DNA:RNA)", "RNA": "B2 RNA with G26U, U30A, G31U", "DNA 1": "CAATCTGAATTCCGGTCTCCC", "DNA 2": "TGGTGGCTACGACGGGATT"}, "B18": {"name": "UAGCAGU (DNA:RNA)", "RNA": "B1 RNA with A25U, C26A, A27G, A30G, A31U", "DNA 1": "CAATCTGAATTCCGGTCTCCC", "DNA 2": "TGGTGGCTACGACGGGATT"}, "B19": {"name": "CGUACCU (DNA:RNA)", "RNA": "B2 RNA with G25C, U28A, U30C, G31U", "DNA 1": "CAATCTGAATTCCGGTCTCCC", "DNA 2": "TGGTGGCTACGACGGGATT"}, "B20": {"name": "AGCAUAU (DNA:RNA)", "RNA": "B1 RNA with C26G, A27C, C28A, A29U, A31U", "DNA 1": "CAATCTGAATTCCGGTCTCCC", "DNA 2": "TGGTGGCTACGACGGGATT"}, "B21": {"name": "UAGCAUG (DNA:RNA)", "RNA": "B1 RNA with A25U, C26A, A27G, A30U, A31G", "DNA 1": "CAATCTGAATTCCGGTCTCCC", "DNA 2": "TGGTGGCTACGACGGGATT"}, "B22": {"name": "ACCAUGG (DNA:RNA)", "RNA": "B1 RNA with A27C, C28A, A29U, A30G, A31G", "DNA 1": "CAATCTGAATTCCGGTCTCCC", "DNA 2": "TGGTGGCTACGACGGGATT"}, "B23": {"name": "UAGCAUA (DNA:RNA)", "RNA": "B1 RNA with A25U, C26A, A27G, A30U", "DNA 1": "CAATCTGAATTCCGGTCTCCC", "DNA 2": "TGGTGGCTACGACGGGATT"}, "B24": {"name": "UAGCAUC (DNA:RNA)", "RNA": "B1 RNA with A25U, C26A, A27G, A30U, A31C", "DNA 1": "CAATCTGAATTCCGGTCTCCC", "DNA 2": "TGGTGGCTACGACGGGATT"}, "B25": {"name": "AGCAUGU (DNA:RNA)", "RNA": "B1 RNA with C26G, A27C, C28A, A29U, A30G, A31U", "DNA 1": "CAATCTGAATTCCGGTCTCCC", "DNA 2": "TGGTGGCTACGACGGGATT"}, "B26": {"name": "AGAUGGU (DNA:RNA)", "RNA": "B1 RNA with C26G, C28U, A29G, A30G, A31U", "DNA 1": "CAATCTGAATTCCGGTCTCCC", "DNA 2": "TGGTGGCTACGACGGGATT"}, "B27": {"name": "AGCAUUG (DNA:RNA)", "RNA": "B2 RNA with G25A, U27C, U28A, C29U", "DNA 1": "CAATCTGAATTCCGGTCTCCC", "DNA 2": "TGGTGGCTACGACGGGATT"}, "B28": {"name": "AUGGUUG (DNA:RNA)", "RNA": "B2 RNA with G25A, G26U, U27G, U28G, C29U", "DNA 1": "CAATCTGAATTCCGGTCTCCC", "DNA 2": "TGGTGGCTACGACGGGATT"}, "B29": {"name": "AGCCAUG (DNA:RNA)", "RNA": "B1 RNA with C26G, A27C, A30U, A31G", "DNA 1": "CAATCTGAATTCCGGTCTCCC", "DNA 2": "TGGTGGCTACGACGGGATT"}, "B30": {"name": "AUGUUGG (DNA:RNA)", "RNA": "B2 RNA with G25A, G26U, U27G, C29U, U30G", "DNA 1": "CAATCTGAATTCCGGTCTCCC", "DNA 2": "TGGTGGCTACGACGGGATT"}, "B31": {"name": "AGCAUGG (DNA:RNA)", "RNA": "B2 RNA with G25A, U27C, U28A, C29U, U30G", "DNA 1": "CAATCTGAATTCCGGTCTCCC", "DNA 2": "TGGTGGCTACGACGGGATT"}}, "note": "Where a chain is given by its changes, count along the chain named. The full ranking holds about 16,000 sequences; the median of “ka relative to ugcaugu” is about 0.096, and the highest 2% start at about 0.35. What follows is part of a selection rich in the highest values, with near analogues and random picks from the rest.", "data": [{"molecular_target": "T1, RBFOX1 RRM RbFoxmut (Fox-RRM*) (Homo sapiens, UniProt Q9NWB1 109-208, R118D;E147R;N151S;E152T)", "T1 sequence": "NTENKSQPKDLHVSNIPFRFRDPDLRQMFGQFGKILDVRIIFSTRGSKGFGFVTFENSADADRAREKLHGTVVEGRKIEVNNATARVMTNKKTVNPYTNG", "assay": "EMSA; HiTS-Eq, 1 nM pool, 10 min; buffer printed only for the single-RNA assays: 10 mM Tris pH 7.5, 150 mM NaCl, 3.4 mM EDTA, 0.001% NP-40, 30 C", "conditions": "tags: His6 N-terminal (pET28a); label: 5' 32P", "procedure,_shortened": "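Purified RbFox RRM, wild type or mutant, was incubated for 10 min in 50 µL with 1 nM of a 5′-radiolabelled RNA pool carrying 7 randomized nucleotides, whose flanks were annealed to DNA oligonucleotides, over a series of increasing protein concentrations. Unbound RNA was resolved on 8% native PAGE, cut out, reverse-transcribed, barcoded by PCR and sequenced on an Illumina HiSeq 2500. Relative association constants were derived from changes in read counts for each RNA species versus the control reaction and normalised to the cognate motif.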", "values": [{"binder": "B1", "binding signal": "0.0812 KA relative to UGCAUGU"}, {"binder": "B2", "binding signal": "0.208 KA relative to UGCAUGU"}, {"binder": "B3", "binding signal": "0.321 KA relative to UGCAUGU"}, {"binder": "B4", "binding signal": "0.361 KA relative to UGCAUGU"}, {"binder": "B5", "binding signal": "0.121 KA relative to UGCAUGU"}, {"binder": "B6", "binding signal": "0.965 KA relative to UGCAUGU"}, {"binder": "B7", "binding signal": "0.0973 KA relative to UGCAUGU"}, {"binder": "B8", "binding signal": "0.0949 KA relative to UGCAUGU"}, {"binder": "B9", "binding signal": "0.307 KA relative to UGCAUGU"}, {"binder": "B10", "binding signal": "0.0776 KA relative to UGCAUGU"}, {"binder": "B11", "binding signal": "0.126 KA relative to UGCAUGU"}, {"binder": "B12", "binding signal": "0.137 KA relative to UGCAUGU"}, {"binder": "B13", "binding signal": "0.0804 KA relative to UGCAUGU"}, {"binder": "B14", "binding signal": "0.495 KA relative to UGCAUGU"}, {"binder": "B15", "binding signal": "0.524 KA relative to UGCAUGU"}, {"binder": "B16", "binding signal": "0.118 KA relative to UGCAUGU"}, {"binder": "B17", "binding signal": "0.132 KA relative to UGCAUGU"}, {"binder": "B18", "binding signal": "0.0735 KA relative to UGCAUGU"}, {"binder": "B19", "binding signal": "0.099 KA relative to UGCAUGU"}, {"binder": "B20", "binding signal": "0.133 KA relative to UGCAUGU"}, {"binder": "B21", "binding signal": "0.819 KA relative to UGCAUGU"}, {"binder": "B22", "binding signal": "0.0839 KA relative to UGCAUGU"}, {"binder": "B23", "binding signal": "0.0997 KA relative to UGCAUGU"}, {"binder": "B24", "binding signal": "0.266 KA relative to UGCAUGU"}, {"binder": "B25", "binding signal": "0.713 KA relative to UGCAUGU"}, {"binder": "B26", "binding signal": "0.117 KA relative to UGCAUGU"}, {"binder": "B27", "binding signal": "0.2 KA relative to UGCAUGU"}, {"binder": "B28", "binding signal": "0.48 KA relative to UGCAUGU"}, {"binder": "B29", "binding signal": "0.163 KA relative to UGCAUGU"}, {"binder": "B30", "binding signal": "0.123 KA relative to UGCAUGU"}, {"binder": "B31", "binding signal": "0.538 KA relative to UGCAUGU"}]}]}
